Most compounds without a hit are left out; they make up all but 2.4% or so of the library.
GLP1R ag: qHTS of GLP-1 Receptor Agonists; HEK293 GLP-1R CRE-luciferase, luminescence, 4-6 h; cells express a hypersensitive GLP-1R form; Potency, µM (highest dose often 45.6 µM), for the others: at the top dose activation, most hits filed as activators; actives 0.007% (n = 380,000); AID 624172, 2012; note: potency is the fitted concentration of half-maximal effect; % of control where 0% means no effect
TRHR ag: qHTS for Small Molecule Agonists and Allosteric Enhancers of Human TRH Receptor: Primary Screen for Agonists; Thyrotropin-releasing hormone receptor (Homo sapiens), P34981; TRHR cells, calcium flux fluo-8, FDSS agonist mode; activation, % at 2 µM; actives 0.18% (n = 360,000); in the data active = activation above about 30%; note: 0% is about no effect
Target sequence (P34981 whole entry, looked up): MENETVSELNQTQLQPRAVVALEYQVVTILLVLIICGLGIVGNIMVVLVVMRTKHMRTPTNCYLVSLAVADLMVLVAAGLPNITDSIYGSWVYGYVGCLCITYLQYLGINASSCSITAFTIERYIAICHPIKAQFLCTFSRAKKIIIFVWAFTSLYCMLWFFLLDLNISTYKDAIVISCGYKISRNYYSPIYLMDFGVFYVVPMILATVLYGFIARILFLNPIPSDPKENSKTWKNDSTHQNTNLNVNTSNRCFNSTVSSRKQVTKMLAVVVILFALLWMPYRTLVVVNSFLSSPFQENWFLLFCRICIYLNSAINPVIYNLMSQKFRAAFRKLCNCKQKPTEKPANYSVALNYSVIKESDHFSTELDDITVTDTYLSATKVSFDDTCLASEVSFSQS
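In this calcium-flux screen, cells bearing human TRHR are dye-loaded with fluo-8, baselined for 10 cycles, then exposed to library compounds; positive kinetic calcium responses during the agonist phase mark hits, with TRH as control.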
TRHR PAM: qHTS for Small Molecule Agonists and Allosteric Enhancers of Human TRH Receptor: Primary Screen for Enhancers | actives 0.66% (n = 360,000) | TRHR cells, fluo-8 calcium fluorescence, EC20 TRH enhancement | enhancement, % at 2 µM | AID 493056, 2011; in the data active = enhancement above about 30%; note: 0% is about no effect
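TRHR-expressing cells loaded with fluo-8 calcium dye were read kinetically (ex 480/em 530) during compound addition, then stimulated with an EC20 of TRH (10 nM final). Enhancement of the Gq-mediated intracellular calcium response was scored.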
GLP1R cytotox: qHTS of GLP-1 Receptor Inverse Agonists: Cytotox Screen; Potency, µM (highest dose often 38.3 µM), for the others: at the highest dose activity change, negative = inhibition, hits mostly inhibitors; HEK293 cAMP-luciferase reporter cells, luminescence, 24 h; actives 0.13% (n = 410,000);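 note: loss of luciferase light is scored as toxicity; potency is the fitted concentration of half-maximal effect; % is set by controls: 0 for no effect and ±100 for the full control effect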
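MLSMR compounds, 24 hr on cells at 37 deg C/5% CO2; luminescence after luciferase reagent (12 min RT). Inhibition counted as the undesired cytotoxic outcome.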
PTHR1 agonist: qHTS for PTHR1 Agonists: Primary Screen | AID 743266, 2014 | Parathyroid hormone/parathyroid hormone-related peptide receptor (Homo sapiens), Q03431 | actives 0.075% (n = 410,000) | HEK293 GP2 PTHR1 cells, GloSensor cAMP luminescence, 1 h | Potency, µM (highest dose often 115 µM), for the others: at the top dose activation, hits mostly activators; note: potency is the fitted concentration of half-maximal effect; nearly all actives have a fitted effect of over 55% in size
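HEK-293-derived GP2 cells expressing PTHR1 and a GloSensor cAMP reporter, 3,000/well, plated overnight, given luciferin plus IBMX (each 0.5 mM as added) for 1 h at 37 °C, then compound for 1 h at 37 °C. Luminescence was read after 15 min at room temperature.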
GLP1R inv ag: qHTS of GLP-1 Receptor Inverse Agonists (Inhibition Mode). AID 624417, 2012. Potency, µM (doses to about 38.3 µM), for inactives: at the top dose activity change, negative = inhibition, hits mostly inhibitors. Glucagon-like peptide 1 receptor (Homo sapiens), P43220. HEK293 GLP-1R CRE-luciferase, luminescence, 24 h; GLP-1R form is constitutively active. actives 1.6% (n = 410,000); note: potency is the fitted concentration of half-maximal effect; % is set by controls: 0 for no effect and ±100 for the full control effect; nearly all actives have a fitted effect of over 55% in size
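GLP-1R inverse agonism mode: basal reporter luminescence in engineered HEK293 cells measured after one day of compound exposure at 37 deg C, with a 12 min room-temperature detection step.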
Starred values were filed as active, the others as inactive; i = inactive; ? = inconclusive; . = no result shown; [ ] = remark or other dose. Unless noted, calls come from the whole dose curve; as a rule, active = well fitted curve in the direction sought with a large enough effect; inconclusive = small, poorly fitted or top-dose-only effect, or another doubt; inactive = no such curve, though single readings can be large; an effect the other way counts as inactive or inconclusive.

SMILES	GLP1R ag	TRHR ag	TRHR PAM	GLP1R cytotox	PTHR1 agonist	GLP1R inv ag
CC(C)C(c1nnnn1Cc1ccccc1)N1CCN(Cc2ccc3c(c2)OCO3)CC1 (configuration not stated)	4.6%	-0.8	-2.6	23.0%	-10.5%	8.91µM*
O=C(NCCc1ccccc1)C(c1ccncc1)N(C(=O)c1csnn1)C1CC1 (configuration not stated)	-8.3%	0.5	-4.2	2.5%	i	3.4%
Cc1ccc(-c2nnc(SCC(=O)Nc3ccccc3F)o2)cc1	-2.1%	-0.6	-6.1	-8.3%	-90.8%	2.24µM*
CCCOc1ccc(C(=O)NNC(=S)NC(=O)c2ccccc2)cc1	-1.3%	37.6*	2.1	-21.5%	0.8%	?
COc1ccc(C(=O)NC(Nc2ccccc2)C(Cl)(Cl)Cl)cc1 (configuration not stated)	-4.6%	5.4	-9.2	-17.6%	i	7.08µM*
O=C(CC(C(=O)c1ccccc1)c1ccccc1)c1ccccc1 (configuration not stated)	1.7%	.	.	8.5%	-7.2%	10µM*
CCN(c1ccccc1)S(=O)(=O)c1cc(C(=O)Nc2ccc(Br)cc2)ccc1F	-4.6%	1.4	-7.6	-4.5%	-95.9%	2.51µM*
Cc1[nH]n(-c2ccccc2)c(=O)c1C1(C(F)(F)F)C(=O)N(c2ccc(F)cc2)C2=C1C(=O)CC(C)(C)C2 (configuration not stated)	-4.7%	0.0	-7.3	-6.8%	-4.3%[57.5 µM]	3.7%
Cc1cccc(Oc2ccc(S(=O)(=O)N3CCCCC3)cc2NC(=O)C2=COCCO2)c1	7.0%	-0.3	12.6	6.9%	-7.3%	10µM*
Cc1nc(N)sc1N=Nc1ccccc1C(F)(F)F	29.1%	-0.6	-5.1	?	-20.9%	-28.5%
O=C1C(Cc2ccccc2)Nc2ncnc(N3CCc4ccccc4C3)c2N1Cc1ccc(Cl)cc1 (configuration not stated)	-1.4%	0.3	9.3	-8.7%	i	?
CN(CC(=O)NCc1ccccc1)Cc1ccc(Cl)cc1	1.8%	-1.2	33.3*	10.0%	i	?
COc1ccc(C=C(C(=O)c2ccccc2)C(=O)c2ccccc2)cc1	-7.1%	.	.	-0.7%	-36.1%	?
O=C1OC(c2ccccc2)(c2ccc(O)cc2)c2ccccc21 (configuration not stated)	12.1%	.	.	-2.6%	-44.3%	?
Cc1ccc(CNC(=O)c2c(Nc3c(C)cccc3C)sc(C(=O)c3ccccc3)c2N)cc1	.	0.4	5.0	-24.1%	-21.8%	7.08µM*
CCN(CC)S(=O)(=O)c1cc(-c2nnc(-c3ccc(Br)cc3)o2)ccc1Cl	2.7%	0.5	-4.0	-2.9%	i	?
O=C(Nc1nc2c(s1)CCCC2)c1ccc(S(=O)(=O)N2CCCc3ccccc32)cc1	-11.9%	0.0	4.4	19.9%	-30.7%	3.98µM*
COc1ccc(-n2cc(CNCCc3nc(C)cc(C)n3)c(-c3ccccc3Cl)n2)cc1	18.8%	1.4	14.3	?	i	10µM*
O=C(Nc1cccc(NC(=O)c2cc([N+](=O)[O-])ccc2Cl)n1)c1cc([N+](=O)[O-])ccc1Cl	17.9%	.	.	?	-20.2%	3.98µM*
NS(=O)(=O)c1ccc(NC(=S)NCc2ccc(Cl)cc2)cc1	2.2%	0.1	6.6	-1.9%	?	3.98µM*
OCCNc1ncnc2c1ncn2[C@H]1CN(Cc2cccs2)C[C@@H](CO)O1	7.7%	.	.	4.1%	i	-1.2%
Cc1ccc(S(=O)(=O)N2CCN(C(=O)CSc3ncc(C(F)(F)F)cc3Cl)CC2)cc1	-16.4%	0.3	-5.1	3.9%	-17.7%[57.5 µM]	10µM*
CC1(c2ccc3ccccc3c2)NC(=O)N(CC(=O)N2CCN(c3ccccc3O)CC2)C1=O (configuration not stated)	0.8%	-0.7	7.2	0.7%	-28.6%	11.2µM*
Cc1ccc(S(=O)(=O)NCc2ccccc2)cc1	3.3%	-1.2	-12.1	2.9%	i	0.9%
Cc1ccc(S(=O)(=O)NCCC(=O)NC(C)c2ccccc2)cc1 (configuration not stated)	-0.4%	-0.8	-2.8	2.1%	-26.7%	?
SMILES	GLP1R ag	TRHR ag	TRHR PAM	GLP1R cytotox	PTHR1 agonist	GLP1R inv ag
CCc1ccc(Sc2cc(C(=O)NCc3cccc(OC)c3)c3ccccc3n2)cc1	-7.3%	3.3	-1.2	-7.4%	-24.0%	10µM*
Cc1cccc(NC(=S)N/N=C2/CCCCc3ccccc32)c1	0.1%	0.3	-5.0	21.2%	i	?
O=C(CCCCn1c(=O)[nH]c2ccccc2c1=O)N1CCN(c2cccc(C(F)(F)F)c2)CC1	-10.5%	-0.7	5.9	?	-34.2%	10µM*
Cc1cc2cc(CCNC(=O)C(=O)c3c[nH]c4ccccc34)c(=O)[nH]c2cc1C	13.7%	0.3	1.4	-24.6%	-12.6%	10µM*
CCN(C(=O)COC(=O)/C=C/c1ccc(Cl)c(Cl)c1)c1c(N)n(Cc2ccccc2)c(=O)[nH]c1=O	-0.5%	.	.	8.2%	-38.9%	23.4%
COc1cc(C(=O)NC(c2ccccc2Cl)c2cc(Cl)c3cccnc3c2O)cc(OC)c1OC (configuration not stated)	.	1.4	-8.1	-17.3%	-22.3%	?
CCCc1ccc(-c2cc(C(=O)N3CCN(c4ccccn4)CC3)c3ccccc3n2)cc1	-2.1%	0.4	-9.7	-12.8%	-15.7%	3.16µM*
Cc1cc(C)n(C(=O)CCC(=O)NCc2ccccc2)n1	-9.2%	0.1	-3.1	7.4%	i	4.1%
CCCNc1c(NS(=O)(=O)c2cccc(C#N)c2)c(=O)oc2ccccc12	-4.7%	-0.4	-5.4	-3.8%	i	-12.2%
C=C(C)CNC(=S)N=Nc1c(O)[nH]c2ccc([N+](=O)[O-])cc12	9.6%	-0.3	-2.6	4.47µM*	-6.4%	-72.7%
Cc1ccc(-n2ncc3c(N4CCCCC4)ncnc32)cc1Cl	.	-0.3	-3.2	2.3%	-32.2%	0.794µM*
CC(C)CCC1(CCNC(C)c2cccs2)CCOC(C)(C)C1 (configuration not stated)	6.3%	-0.4	4.0	-0.4%	i	7.08µM*
Cc1nn(C)c(C(=O)NNC(=S)NCc2ccccc2)c1Cl	7.4%	-0.4	39.1*	-28.6%	-14.0%	1.9%
COc1ccc(-n2nc(C(=O)Nc3cc(C)c(Cl)cc3OC)c3c4ccccc4n(C)c3c2=O)cc1	.	0.6	0.8	3.0%	i	5.1%
COc1ccc(-c2oc3ccccc3c(=O)c2OC(=O)c2ccc(C)cc2)cc1	2.5%	-0.5	8.3	107.9%	i	4.6%

High-throughput results (PubChem BioAssay)
